# From PubChem BioAssay (Tox21)
# Inconclusive results are not listed. The source made the active and inactive calls. Calls follow the shape of the dose curve; as a rule, active = well fitted cell-killing curve with a large enough effect in the repeat runs; inconclusive = weak or mixed curves; inactive = no such curve, though single readings can be large or run the other way.
# Experiment: qHTS assay to identify small molecule antagonists of the androgen receptor (AR) signaling pathway - cell viability counter screen (AID 743033; also: nearly all actives have a fitted effect of over 45% in size)
# Conditions: AR-bla HEK293 viability, CellTiter-Glo luminescence, 16 h; series mostly up to 58.5 µM; activity change, negative = cytotoxicity: at the top concentration
# Excerpt: National Center for Advancing Translational Sciences [NCATS]
# NIH Chemical Genomics Center [NCGC]
# U.S. Environmental Protection Agency [EPA]
# National Institutes of Environmental Health Sciences [NIEHS]
# National Toxicology Program [NTP]
# U.S. Food and Drug Administration [FDA]
# Androgen receptor (AR), a nuclear hormone receptor, plays a critical role in AR-dependent prostate cancer and other androgen related diseases. Endocrine disrupting chemicals (EDCs) and their interactions with steroid hormone receptors like AR may cause disruption of normal endocrine function as well as interfere with metabolic homeostasis, reproduction, developmental and behavioral functions. To identify the compounds that inhibit AR signaling, GeneBLAzer AR-UAS-bla-GripTite cell line (Invitrogen, Carlsbad, CA, USA) containing a beta-lactamase reporter gene under control of an Upstream Activator Sequence (UAS) stably integrated into HEK293 cells was used to screen the Tox21 10K compound library. The cytotoxicity of the Tox21 compound library against the AR-bla cell line was tested in parallel by measuring the cell viability using CellTiter-Glo assay in the same wells.
# Tox21 Assay Protocol Summary:
# AR-bla cells were dispensed at 2,000 cells/5 uL of assay medium per well into black wall/clear-bottom 1536-well plates using a Multidrop Combi (ThermoFisher Scientific, Waltham, MA) dispenser. After the assay plates were incubated at a 37C and 5% CO2 for 4 hr, 23 nL of compounds dissolved in DMSO, positive controls or DMSO only was transferred to the assay plate by a Pintool station (Kalypsys, San Diego, CA), followed by addition of 1 uL of agonist (R1881) in culture medium using a Bioraptr Flying Reagent Dispenser (FRD) workstation (Beckman Coulter, Indianapolis, IN, USA). The plates were incubated at a 37C and 5% CO2 for 16 h. After 1 uL of LiveBLAzerTM B/G FRET substrate was added using a Bioraptr FRD, the plates were incubated at room temperature for 2 h and fluorescence intensity was measured by an Envision plate reader (PerkinElmer, Shelton, CT). For cell viability readout that measures cytotoxicity, 4 ul/well of CellTiter-Glo reagent was added into the assay plates using a Bioraptr FRD. After 30 min incubation at room temperature, the luminescence intensity in the plates was measured using a ViewLux (PerkinElmer) plate reader.
# % is scaled to controls: 0 for no effect and ±100 for the full control effect.
row,SMILES,"activity change, negative = cytotoxicity"
1,Nc1n[nH]c(N)n1,17.2% [at 78.9 µM] (inactive)
2,COC(=O)COc1ccc(Cl)cc1Cl,1.06% (inactive)
3,O=C(Cc1ccccc1)OCc1ccccc1,3.21% [at 78.9 µM] (inactive)
4,O=C(CCN1CC1)OCC(CO)(COC(=O)CCN1CC1)COC(=O)CCN1CC1,5.74% (inactive)
5,COc1cc(OC)nc(NC(=O)NS(=O)(=O)c2ncccc2OCC(F)(F)F)n1,-1.33% (inactive)
6,O=C(O)c1cccc(Cl)c1,4.31% (inactive)
7,CCOP(=S)(OCC)SCSP(=S)(OCC)OCC,5.3% (inactive)
8,Cc1ccccc1CO[C@@H]1C[C@@]2(C(C)C)CC[C@]1(C)O2,-1.29% (inactive)
9,OC(c1ccc(F)cc1)(c1cncnc1)c1ccccc1Cl (stereo not given),-13.3% (inactive)
10,ClC(Cl)(Cl)C(Cl)(Cl)Cl,1.17% [at 78.9 µM] (inactive)
11,CCCCCCI,-6.42% (inactive)
12,C=CC1CC=CCC1 (stereo not given),3.43% (inactive)
13,CC(C)NCC(O)c1ccc(N)c(C#N)c1 (stereo not given),4.03% (inactive)
14,CCOP(=S)(OCC)Oc1cc(-c2ccccc2)on1,0.683% (inactive)
15,COC(=O)C1=CCCN(C)C1,0.753% (inactive)
16,Cc1cnc[nH]1,4.33% (inactive)
17,Cc1ncc(CNC(=O)N(CCCl)N=O)c(N)n1,2.45% (inactive)
18,CCCCCCBr,-1.34% [at 78.9 µM] (inactive)
19,CC(C)CC(N(C)C)C1(c2ccc(Cl)cc2)CCC1 (stereo not given),-19.9% (inactive)
20,O=C(N[C@H]1CN2CCC1CC2)c1cc2ccoc2cn1,0.995% (inactive)

row,SMILES,"activity change, negative = cytotoxicity"
1,COC(C)(C)C,-12.7% (inactive)
2,ClC(Br)Br,3.48% (inactive)
3,O=C(O)C(Br)CBr (stereo not given),-14.7% [at 78.9 µM] (inactive)
4,CC(=O)CC(c1ccc(Cl)cc1)c1c(O)c2ccccc2oc1=O (stereo not given),-3.61% [at 78.9 µM] (inactive)
5,CCOC(=O)NC(=S)Nc1ccccc1NC(=S)NC(=O)OCC,1.17% (inactive)
6,O=[N+]([O-])c1cccc(O)c1,2.79% [at 78.9 µM] (inactive)
7,CC(=O)CCc1ccc2c(c1)OCO2,3.2% (inactive)
8,CC(C1CC1)C(O)(Cn1cncn1)c1ccc(Cl)cc1 (stereo not given),-11.5% (inactive)
9,O=[N+]([O-])c1cc(Cl)c(Cl)c(Cl)c1,0.491% (inactive)
10,[As]#[In],2.37% (inactive)
11,ClCC(Cl)(Cl)Cl,3.27% [at 78.9 µM] (inactive)
12,c1cc[c]([Hg][c]2ccccc2)cc1,-14.5% (inactive)
13,c1cc2c(c(N3CCNCC3)c1)OCCO2,2.09% (inactive)
14,O=C1OC(=O)C2C1C1(Cl)C(Cl)=C(Cl)C2(Cl)C1(Cl)Cl (stereo not given),0.745% [at 78.9 µM] (inactive)
15,CCOc1nc(C(Cl)(Cl)Cl)ns1,9.63% (inactive)
16,CCOP(=S)(OCC)Oc1ncn(-c2ccccc2)n1,-9.01% (inactive)
17,COC(=O)C(C)Oc1ccc(Oc2ccc(Cl)cc2Cl)cc1 (stereo not given),-1.35% (inactive)
18,CCCCC(=O)Cl,3.32% [at 78.9 µM] (inactive)
19,CC(C)CC#N,0.16% [at 78.9 µM] (inactive)
20,NC1=NC(=O)C(c2ccccc2)O1 (stereo not given),0.864% (inactive)
